Consider 17 compounds from PubChem BioAssay.

The structures appear in SMILES notation. Values without a mark were called inactive. The rule behind the calls is not given here.

For this assay, the target named is Pantothenate synthetase (Mycobacterium tuberculosis (strain ATCC 25618 / H37Rv)) (UniProt P9WIL5). The experiment in a line: Coupled enzyme confirmation of inhibitors against recombinant Mtb PanC (AID 375).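 Note: 0% = full reaction with vehicle and 100% = no enzyme background.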 Conditions: coupled enzyme assay; at 10 µM, stronger effect = higher value.
Sequence of Pantothenate synthetase (Mycobacterium tuberculosis (strain ATCC 25618 / H37Rv)) (P9WIL5 whole entry, looked up): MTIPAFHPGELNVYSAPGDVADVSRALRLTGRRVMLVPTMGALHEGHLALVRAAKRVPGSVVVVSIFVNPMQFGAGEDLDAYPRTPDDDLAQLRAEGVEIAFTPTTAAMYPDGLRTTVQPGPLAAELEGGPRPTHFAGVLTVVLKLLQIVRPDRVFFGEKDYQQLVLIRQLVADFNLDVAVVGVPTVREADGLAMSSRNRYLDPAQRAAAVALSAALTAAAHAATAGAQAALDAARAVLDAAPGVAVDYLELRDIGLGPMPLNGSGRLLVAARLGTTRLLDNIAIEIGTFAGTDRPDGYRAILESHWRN
As usually defined, the inhibition is how much of the control response was suppressed. Take `CC(C)(C)OC(=O)N1CC=C2C(C#N)=C(N)C(C#N)(C#N)[C@H](c3cccnc3)[C@H]2C1`: the inhibition was 5%.

As for `CCCCC(=NCCO)C1=C(O)C(C(=O)OC)C(C)(C)CC1=O` (configuration not stated), the inhibition was 8%.

With `C/C=C(\C)c1nnc(NC(=O)C(C)C)s1`, the inhibition is 1%.

For the compound `CCCn1c(SCC(=O)Nc2nnc(-c3ccccc3)s2)nnc1-c1ccccn1`, the inhibition was 0%.

For the compound `COC(=O)C1=C(N)OC2=C(C(=O)CCC2)C1c1cccs1` (configuration not stated), the inhibition is 0%.

As to `COC(=O)/C=c1\sc2ncnn2c1=O`, the inhibition is 0%.

With `O=C(CSc1nc(-c2ccco2)cc(C(F)(F)F)n1)NCCCn1ccnc1`, the inhibition was 8%.

Take `CCOC(=O)C1CCN(C(c2cc3cc(C)cc(C)c3[nH]c2=O)c2nnnn2C2CCCCC2)CC1` (configuration not stated): the inhibition was 0%.

As for `CN(C)c1nc(SCCOC(=O)c2ccccc2)nc(N(C)C)n1`, the inhibition was 6%.

Take `CC(NC(=O)Nc1ccccc1)C(c1cccs1)N1CCOCC1` (configuration not stated): the inhibition was 0%.

`Cc1occc1C(=O)Nc1ccc(S(=O)(=O)N2CCN(C)CC2)cc1`: the inhibition is 0%.

Turning to `Clc1cccc(N2CCN(Cc3nc(-c4ccccc4)no3)CC2)c1`, the inhibition was 0%.

Regarding `CN(C(=O)c1ccccn1)c1nnc(-c2cccnc2)s1`, the inhibition is 6%.

For `O=C(Nc1ccccc1)c1cnc2n(c1=O)CCS2`, the inhibition was 0%.

In the case of `CCCS(=O)(=O)N1CCN(C(=O)c2cccnc2)CC1`, the inhibition is 0%.

Take `C=CCN1C(=O)CS/C1=C(\C#N)S(=O)(=O)c1ccc(C)cc1`: the inhibition was 0%.

Turning to `COc1ccc(CNc2oc(-c3ccccc3)nc2C#N)cc1`, the inhibition was 5%.
